An excerpt weighted towards active compounds, which were near 3.4% of everything screened.
GPR151 ag = activates the human receptor GPR151 | activation, % at 11.2 µM | 1% of 650,000 active | Q8TDV0 | AID 1508602 | PathHunter beta-arrestin GPR151 cells, luminescence; in the data active = activation above about 4.9%;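 note: 0% = median of compound wells and 100% = cells with positive control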
FBW7 act = human FBW7 E3 ligase activation, primary screen. AlphaScreen FBW7–phospho-cyclin E peptide binding, activator screen. normalized activity (activation), % at 26.1 µM. 0.13% of 650,000 active; in the data active = normalized activity above about 1.9%;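 note: purified mutant Fbw7 with reduced substrate affinity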
TEAD-YAP inh = TEAD-YAP interaction inhibition; AID 1259422; HEK-TIYL cells, TEAD-Gal4/YAP UAS-luciferase luminescence; 1.4% of 640,000 active; inhibition, % at 9.12 µM; in the data active = inhibition above about 32%;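 note: 0% = median of test compound wells and 100% = reference inhibitor wells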
MITF primary = human MITF inhibition, primary screen. O75030. AlphaScreen MITF homodimerization, bead proximity signal. inhibition, % at 2.6 µM. 0.91% of 650,000 active; in the data active = inhibition above about 50%;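 note: 0% = vehicle wells with protein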
GPR151 conf act = human GPR151 activation, confirmation screen. activation, % at 11.2 µM. AID 1508609. GPR151 PathHunter beta-arrestin cells, luminescence, 90 min; % of EA-reagent control over plate median. shares compounds with GPR151 ag. 6,700 tested, under 10 active;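 active = mean percent activation across replicates above the confirmation screen cutoff of 4.91%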
GPR119 counter = GPR119 activation, counter-screen for GPR151 activators | 0.3% of 6,700 active | GPR119 PathHunter beta-arrestin cells, luminescence, 90 min; 0 = compound-well median, 100 = enzyme-acceptor control | shares compounds with GPR151 ag | activation, % at 11.2 µM;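 active = mean percent activation in the counterscreen above 29.09%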;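 note: counterscreen on off-target GPR119 to flag nonselective hits from the GPR151 activator screen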
Target sequence (Q8TDV5 whole entry, looked up): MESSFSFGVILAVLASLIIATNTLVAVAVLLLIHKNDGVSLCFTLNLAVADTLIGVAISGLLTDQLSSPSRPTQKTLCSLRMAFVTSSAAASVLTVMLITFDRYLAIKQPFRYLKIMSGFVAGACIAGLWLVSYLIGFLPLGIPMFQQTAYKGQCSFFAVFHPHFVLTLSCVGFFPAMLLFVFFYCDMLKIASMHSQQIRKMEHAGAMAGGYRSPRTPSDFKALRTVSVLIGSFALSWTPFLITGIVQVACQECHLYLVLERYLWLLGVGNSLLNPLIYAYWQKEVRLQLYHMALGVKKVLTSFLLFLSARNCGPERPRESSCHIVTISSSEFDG
* hit, by the source's call; · = not tested or not shown.

SMILES | GPR151 ag | FBW7 act | TEAD-YAP inh | MITF primary | GPR151 conf act | GPR119 counter
COc1ccc(O[C@H]2C=C[C@@H](c3ccccc3)O[C@@H]2CO/N=C2/[C@H]3CCn4c(=O)n(-c5ccccc5)c(=O)n4[C@H]3[C@H](O)[C@@H]3O[C@H]23)cc1 | 6.7* | 0 | · | 1 | 0 | -1
COc1ccc(C(=O)NC(c2ccc(Cl)cc2)c2cc(Cl)c3cccnc3c2O)cc1 (centres undefined) | -1 | 0 | 9 | 0 | · | ·
Cc1cc(-c2cn[nH]c2C2CCN(Cc3ccncc3)CC2)on1 | 1 | 0 | 2 | 0 | · | ·
CCOC(=O)C(N/C(=C\c1ccccc1F)NC(=O)c1ccccc1)C(C)O (centres undefined) | 1 | 0 | -5 | -3 | · | ·
CCC1C(=O)NCCN1Cc1ccc2c(c1)CN(Cc1ccc(Cl)cc1)CCO2 (centres undefined) | 0 | 0 | 3 | 7 | · | ·
COc1ccc(-c2noc(CN(C(=O)c3ccccc3F)C(C)C)n2)cc1 | 5.4* | 0 | -5 | 16 | 0 | 10
CC(=O)C(Cc1ccccc1)NC(=O)CN1C(=O)c2ccccc2C1=O (centres undefined) | 0 | 0 | 6 | 2 | · | ·
COc1ccc2oc(C)c(C(=O)CN3CCOCC3)c2c1 | -2 | 0 | -4 | 1 | · | ·
O=C(Nc1cc(C(F)(F)F)ccc1F)C1CCCC1 | 13* | 0 | -9 | -3 | 1 | 7
Cc1cc(NCC2CCCO2)nc(Nc2ccc(N3CCOCC3)cc2)n1 (centres undefined) | 4.9* | 0 | 20 | 4 | 0 | -7
CCOC(=O)c1c(NC(=O)CSc2nnc3sc4ccccc4n23)sc2c1CCC2 | 4 | 0 | -4 | 9 | · | ·
CCOc1ccc(-c2nc(-c3ccncc3)no2)cc1OCC | 4.9* | 0 | -3 | 9 | 0 | 0
O=[N+]([O-])c1ccc(CN2CCN(Cc3cc(Br)ccc3O)CC2)cc1 | 6.6* | 0 | 31 | 45 | 0 | 16
COC(=O)c1ccc(OCC2c3cc(OC)c(OC)cc3CCN2C(=O)c2cccc(OC)c2OC)cc1 (centres undefined) | 5.3* | 0 | -13 | 0 | 1 | 1
CC(C(=O)Nc1ccc(Br)cn1)N1Cc2ccccc2C1=O (centres undefined) | 7.2* | 0 | 85* | -1 | 0 | -2
CCOc1ccc(NC2=CC(=O)CCC2)cc1 | 1 | 0 | -1 | -4 | · | ·
Cn1c2ccccc2c(=O)c2ccccc21 | 0 | 0 | -38 | -6 | · | ·
O=C(COC(=O)c1ccco1)Nc1ccc2c(c1)OCO2 | 5.5* | 0 | -3 | -9 | 1 | 4
Nc1nc2ccc(Cc3nc4ccccc4o3)cc2s1 | 1 | 0 | -54 | -17 | · | ·
O=C(Cn1cc2c(n1)CCCC2)N1CCCCC1 | 0 | 0 | -8 | 4 | · | ·
NC(=O)c1ccc(-c2ccc3c(-c4ccc(N5CCNCC5)cc4)[nH]nc3n2)cc1 | 5.9* | 1 | -39 | 0 | 0 | 3
O=C(NCc1ccccc1Cl)c1nnc(-c2ccccc2)o1 | 5.0* | 0 | -14 | 6 | 0 | -5
COc1ccc(S(=O)(=O)Nc2cccc(N(C)S(C)(=O)=O)c2)c(Cl)c1Cl | -2 | 0 | 9 | 5 | · | ·
COc1ccc(SCCC(=O)Nc2nc3ccccc3s2)cc1 | 1 | 1 | 0 | 8 | · | ·
COc1ccc(CCN2CCC(NCC3CC3)CC2)cc1 | 0 | 0 | 8 | -5 | · | ·
SMILES | GPR151 ag | FBW7 act | TEAD-YAP inh | MITF primary | GPR151 conf act | GPR119 counter
O=C(CN1CCC(NC(=O)c2ccco2)CC1)Nc1ccccc1F | 1 | 0 | 1 | -3 | · | ·
CCOc1ccc(CN2CCC(C(=O)N3CCCC3)CC2)cc1 | 1 | 0 | 1 | 40 | · | ·
O=C1CCCN1CCCNc1nc(NCc2cccnc2)nc2c1ncn2-c1ccccc1 | 0 | 0 | 5 | 1 | · | ·
CCC(C)NC(=O)c1cc(=O)[nH]c2ccc(Br)cc12 (centres undefined) | 8.8* | 0 | 8 | 3 | 3 | 33*
CCOc1ccc(-n2cc(-c3ccccc3)c3c(NCc4ccc5c(c4)OCO5)ncnc32)cc1 | 1 | 0 | 0 | 5 | · | ·
O=C(NCc1cccc(C(F)(F)F)c1)c1csc(Nc2ccc(C(F)(F)F)cc2)n1 | 1 | 0 | -6 | -11 | · | ·
COc1cccc(-c2cc(CC(=O)NCCC3=CCCCC3)no2)c1 | 6.1* | 0 | -17 | -7 | -1 | -4
Cc1[nH]c(C(=O)OCC(=O)c2cc(C)n(C)c2C)c(C)c1C(C)O (centres undefined) | 5.2* | 0 | -19 | 2 | 1 | 0
COc1ccc(Cl)cc1N1C(=O)C2CC(C)=C(C)CC2C1=O (centres undefined) | 6.8* | 0 | 15 | -5 | 0 | -6
COc1ccccc1OCCn1cc(/C=C(\C#N)C(=O)NC2CC2)c2ccccc21 | 5.6* | 0 | 13 | 5 | 0 | -7
O=c1c(Cl)c(NCCO)cnn1C12CC3CC(CC(C3)C1)C2 | 0 | 0 | 11 | 7 | · | ·
O=C1c2cccc3c(N4CCOCC4)ccc(c23)C(=O)N1/N=C/c1ccccc1 | 0 | 0 | -14 | -9 | · | ·
O=C(CCCn1c(=O)[nH]c2ccsc2c1=O)NCc1ccc(F)cc1 | 0 | 0 | -3 | -20 | · | ·
CCC1(CC)NC(=O)N(CC(=O)Nc2ccc(OC(F)(F)F)cc2)C1=O | 1 | 1 | -1 | 10 | · | ·
O=C(C[n+]1ccccc1)Nc1ccccc1C(=O)O | 7.5* | 0 | 4 | -6 | 1 | -2
N#C/C=C(\c1ccc(F)cc1)N1CCOCC1 | 8.4* | 0 | 3 | -14 | -1 | -4
COc1ccc(-c2cc(C(F)(F)F)n3nc(C(=O)N4CCN(c5ccccc5Cl)CC4)cc3n2)cc1 | 6.1* | 0 | 1 | -3 | 0 | -6
CC(=O)c1ccccc1-c1ccc2c(-c3ccc(N4CCNCC4)cc3)[nH]nc2n1 | 1 | 0 | 5 | 3 | · | ·
COc1ccc(CNC(=O)c2noc(C)c2[N+](=O)[O-])cc1 | 5.0* | 0 | 9 | 8 | 0 | 5
CCN(CC)c1ccc(/C=N\n2nnnc2N)c(O)c1 | -1 | 0 | -5 | 2 | · | ·
Cc1cc2nnc(SCC(=O)N3CCC(C)CC3)n2c(N)n1 | 4.9* | 0 | -7 | 3 | 1 | -1
N#Cc1c(N)nc2c(c1-c1ccsc1)CCCC2 | 5.0* | 0 | -1 | -11 | 0 | -2
COc1ccc(S(=O)(=O)Nc2ccc3oc4c(c3c2)CCCC4)cc1[N+](=O)[O-] | 6.4* | 0 | 10 | -4 | 0 | 1
